# Laboratory results reported in PubChem BioAssay AID651813 (National Center for Advancing Translational Sciences (NCATS), 2012).
# The campaign covered roughly 2,100 compounds. About 1,100 (52%) were called active. About 27% were inconclusive and are not listed. Calls come from the whole dose curve; as a rule, active = well fitted inhibition curve with a large enough effect; inconclusive = small, poorly fitted or top-dose-only effect; inactive = no such curve, though single readings can be large or run the other way. So high a share suggests a set chosen from earlier hits. The list shows a part of the results.
# Molecular target: DNA dC->dU-editing enzyme APOBEC-3G (Homo sapiens) (UniProt Q9HC16)
# Sequence (Q9HC16 whole entry, looked up): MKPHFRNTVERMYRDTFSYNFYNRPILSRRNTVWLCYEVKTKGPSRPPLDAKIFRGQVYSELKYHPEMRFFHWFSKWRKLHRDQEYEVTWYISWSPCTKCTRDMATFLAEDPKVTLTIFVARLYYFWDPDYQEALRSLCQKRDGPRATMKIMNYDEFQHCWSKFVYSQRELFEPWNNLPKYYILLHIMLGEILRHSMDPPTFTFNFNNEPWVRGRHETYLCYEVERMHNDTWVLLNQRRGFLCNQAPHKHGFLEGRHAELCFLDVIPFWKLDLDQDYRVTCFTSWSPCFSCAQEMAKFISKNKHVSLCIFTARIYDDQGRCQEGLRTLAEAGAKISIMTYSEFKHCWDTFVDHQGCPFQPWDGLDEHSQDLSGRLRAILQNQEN
# Test: qHTS for inhibitors of Vif-A3G interactions: Cherry picks counterscreen;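 note: hits raise yellow fluorescence by blocking Vif-driven A3G-eYFP degradation; nearly all actives have a fitted effect of over 70% in size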;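 for max response: max response given as percent of control signal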
# Settings: HeLa A3G-eYFP + Vif (tagged APOBEC3G with the HIV-1 protein that degrades it), eYFP fluorescence, 24 h
# Summary of the method: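 HeLa cells stably expressing A3G-eYFP and Vif were treated for 24 h at 37 deg C with compounds at several concentrations; yellow fluorescence (Ex 488 nm, Em 500-530 nm) read by Acumen Explorer, MG132 as positive control.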
# Potency is the fitted concentration of half-maximal effect.
Structure (SMILES),max response,Potency
C/C(=N\NC(=S)NCc1ccccc1)c1cccs1,-28.6% (inactive),
O=C(COc1ccccc1)NC(=S)Nc1cccc2c(O)cccc12,-0.841% (inactive),
Cc1cc(C(=O)N/N=C/c2ccc3c(c2)OCO3)c2ccccc2n1,,7.9 µM (active)
COc1cnc(-c2ccccn2)nc1Oc1ccc(F)cc1F,-4.73% (inactive),
Cc1coc(NC(=O)CSc2nc(-c3ccncc3)cc(C(F)(F)F)c2C#N)n1,,16.4 µM (active)
CC(=O)c1cc2c(cc1NS(=O)(=O)c1ccc(C)cc1)OCCO2,,12.5 µM (active)
Cc1ccc(CNC(=O)Cn2cc(C(=O)c3ccc(Cl)cc3)c(=O)c3ccc(C)nc32)cc1,-25% (inactive),
Cc1cc(/C=C2\SC(=S)N(Cc3ccco3)C2=O)c(C)n1-c1ccccc1,,23.1 µM (active)
CCn1cc(/C=C/c2cc[n+](C)cc2)c2ccccc21,,1.77 µM (active)
CC1(C)Cc2nc3sc4c(=O)n(CC(=O)NCc5ccccc5)cnc4c3cc2CO1,,3.96 µM (active)
CCC(=Nc1ccccc1O)C1=C(O)CC(c2ccccc2)CC1=O (stereo not given),16.4% (inactive),
CCC(=O)Nc1nonc1-c1nc2ccccc2n1Cc1ccccc1,,14 µM (active)
Cc1cc(NC(=O)/C(C#N)=C/c2ccc(-c3ccc(SC(F)F)cc3)o2)n(-c2ccccc2)n1,,4.61 µM (active)
COc1cc(-c2cnc3c(NC(C)=O)cc(-c4ccccc4CN(C)C)cn23)cc(OC)c1OC,,14 µM (active)
CC(=O)/C(N=Nc1cc(C)ccc1O)=C(\C)O,,20.6 µM (active)
S=C(NCCSCc1ccc(Cl)cc1)Nc1ccccc1,-13.3% (inactive),
CCOc1ccc(N(C)c2ccc(/C=C3/SC(=S)NC3=O)cc2)cc1,,15.8 µM (active)
COc1ccccc1/C=N/NC(=S)Nc1cccnc1,-12.2% (inactive),
N#Cc1c(-c2ccccc2F)cc(C2CC2)nc1SCC(=O)c1cccs1,,14 µM (active)
CN(C)c1ccc(/C=C(/C#N)C(=O)Nc2nc3c(s2)CCN(Cc2ccccc2)C3)cc1,,0.444 µM (active)
COc1ccc(C(=O)C(C)[n+]2ccc(C)c3ccccc32)cc1[N+](=O)[O-] (stereo not given),3.16% (inactive),
S=C(Nc1ccccc1)N1CCn2c1nc1ccccc12,-19.9% (inactive),
CCOC(=O)c1sc2cc([N+](=O)[O-])cc(SCC(C)C)c2c1N,,2.31 µM (active)

Structure (SMILES),max response,Potency
CN(C)c1ccc(/C=C/c2cc(N(C)C)nc3ccccc23)cc1,,6.51 µM (active)
COCc1cc(C)nc(SCC(=O)Nc2ccc3[nH]c(=O)[nH]c3c2)c1C#N,-18.1% (inactive),
CCCC1=[N+](CC(=O)c2ccc(Br)cc2)CCn2cccc21,-25.2% (inactive),
COc1ccc(N2CC(C(=O)N/N=C/c3ccc(C)cc3)CC2=O)cc1 (stereo not given),,7.04 µM (active)
CN(C)c1ccc(/C=C/c2cc[n+](C)cc2)cc1,,12.5 µM (active)
Cc1cccc(Cn2c(=O)n(CCCC(=O)NCc3ccco3)c(=O)c3ccccc32)c1,,14 µM (active)
N#CC1=C(N)Oc2cc(N)ccc2C1c1ccccc1 (stereo not given),,15.8 µM (active)
O=C1/C(=C/c2ccc(O)cc2)SC(=S)N1Cc1cccnc1,-0.458% (inactive),
c1ccc2c(c1)nc(N1CCOCC1)c1nnnn12,-18.6% (inactive),
N#CC1=C(N)C(C#N)(C#N)[C@H](c2c(F)cccc2F)[C@H]2CC3(CC=C12)OCCO3,,16.4 µM (active)
Cc1ccc(-c2nc(-c3cc4cccc(OCc5cccc(F)c5)c4oc3=O)no2)cc1,,23.1 µM (active)
CCCCN1C(=O)C2Cc3c([nH]c4ccccc34)CN2C1=S (stereo not given),,15.8 µM (active)
CCN(CC)c1nc(C=Cc2ccc(N(C)C)cc2)c2nccnc2n1,,0.651 µM (active)
CC(C)COc1ccc(C(=O)N/C(=C/c2cccc([N+](=O)[O-])c2)C(=O)O)cc1,13.2% (inactive),
CCN(CC)C(=O)CSC(Nc1cccc(F)c1)=C(C#N)C#N,,13 µM (active)
COc1ccccc1N=C(C)C1=C(O)CC(c2ccccc2)CC1=O (stereo not given),,0.559 µM (active)
CCCC(=O)Nc1nc2ccc(NC(=O)c3ccccc3F)cc2s1,,15.8 µM (active)
Cc1ccc(C)c(NC(=O)N2CC=C(c3c[nH]c4ccccc34)CC2)c1,,16.4 µM (active)
O=C(O)c1cccc(-c2ccc(/C=N/Nc3ccc([N+](=O)[O-])cc3)o2)c1,,14.6 µM (active)
Cc1cc(/C=C/c2ccnc3ccccc23)ccc1N,,18.4 µM (active)
Cc1ccc(S(=O)(=O)CCSc2nc(C)cc(C(F)(F)F)c2C#N)cc1,,17.7 µM (active)
N#Cc1ccc(-c2cccnc2)nc1SCC(=O)c1ccccc1,,2.91 µM (active)
Nc1nonc1-c1nc2ccccc2n1CC(=O)Nc1cccc(C(F)(F)F)c1,,18.4 µM (active)

Structure (SMILES),max response,Potency
NC(=S)N/N=C/c1cccc(O)c1O,3.32% (inactive),
CCCCCn1c(=O)[nH]c2cc(C(=O)Nc3cc(OC)cc(OC)c3)ccc2c1=O,-23.9% (inactive),
CC1CCN(c2ccc3c(c2)S(=O)(=O)c2cccc(C(=O)NCc4cccc(F)c4)c2C3=O)CC1,,14 µM (active)
COc1cc(CNCCSc2nnnn2C)ccc1OCc1c(F)cccc1Cl,28.9% (inactive),
Cn1cc(/C=C2\SC(=S)N(NC(=O)c3cccc(Cl)c3)C2=O)c2ccccc21,,8.2 µM (active)
CC(C)(C)OC(=O)NCc1ccc(NC(=O)c2nc[nH]c2C(=O)NCCCNC(=O)c2[nH]cnc2C(=O)Nc2ccc(CNC(=O)OC(C)(C)C)cc2)cc1,4.7% (inactive),
CCN(CC)c1ccc2cc(-c3nnc(-c4ccccc4)o3)c(=O)oc2c1,49.6% (inactive),
Cc1sc2ncn(CC(=O)NCc3ccccc3)c(=O)c2c1C,-26.2% (inactive),
COc1ccc(C(=S)N2CCN(c3cccc(Cl)c3)CC2)c(OC)c1,,3.53 µM (active)
c1ccc(-c2cnn3c(-c4ccccc4)c(-c4ccccc4)nc3n2)cc1,,2.59 µM (active)
COCCNC(=S)N/N=C(\C)c1ccc(OC(F)F)cc1,-0.557% (inactive),
COc1ccc(-c2nc3c4ccccc4ccn3c2Cc2ccsc2)cc1OC,-1.53% (inactive),
Cc1noc(C)c1COc1ccc(C(=O)NNC(=O)c2ccccc2F)cc1,,8.86 µM (active)
CN(C)c1ccc(/C=C/c2ccnc3c(Cl)cccc23)cc1,,11.6 µM (active)
COc1cc(C2C3=C(COC3=O)Oc3cc4c(cc32)OCO4)ccc1OC(C)=O (stereo not given),,1.77 µM (active)
O=C(Cn1ncc(Cl)c(Cl)c1=O)N1CCN(S(=O)(=O)c2ccc3ccccc3c2)CC1,,11.2 µM (active)
Cn1nnnc1SCCNCc1cc(Br)ccc1OCc1ccccc1Cl,-13.4% (inactive),
COc1ccc(C(=O)c2cc([N+](=O)[O-])ccc2N2CCCC2)cc1,,7.04 µM (active)
Cc1cc(C)c2nc(SCC(=O)N3CC(=O)Nc4ccccc43)c(C#N)cc2c1,,1.4 µM (active)
COc1ccc(-c2ccc3c(c2)S(=O)(=O)c2cccc(C(=O)NCc4cccc(OC(F)(F)F)c4)c2C3=O)cc1OC,,3.26 µM (active)
COC(=O)c1sc2cc([N+](=O)[O-])cc(SCC(C)C)c2c1N,,8.2 µM (active)
O=C(Nc1cc(Cl)cc2c1-c1ccc(Cl)cc1C2O)C(Cl)Cl (stereo not given),-14.6% (inactive),
CC(=O)Nc1ccc(-c2ccnc3c2CC(C(=O)Nc2cccc(N(C)C)c2)O3)cc1 (stereo not given),,9.94 µM (active)

Structure (SMILES),max response,Potency
CN(C)CCCNc1cc(N2CCN(C3CCCCC3)CC2)c2noc3c2c1C(=O)c1ccccc1-3,,1.84 µM (active)
CCOC(=O)c1ccc(NC(=O)CSc2nc(-c3ccc(OC)cc3)cc(C(F)(F)F)c2C#N)cc1,,23.1 µM (active)
CCCNC(=O)c1ccccc1NC(=O)c1ccc2c(c1)NC(=O)C(C)S2 (stereo not given),,7.04 µM (active)
Cc1nc(C)c(C(=O)OCC(=O)Nc2ccccc2SCC#N)s1,,15.8 µM (active)
CCOC(=O)c1cnc(-n2nc(C)cc2C)nc1NNc1cc(C)nc(-c2ccccc2)n1,14.5% (inactive),
CCOC(=O)N1CCN(/C=C(\C#N)c2nc3ccccc3s2)CC1,,23.1 µM (active)
CN(C)c1ccc(/C=C/c2ccnc3c(N)cccc23)cc1,,14.6 µM (active)
Cc1ccc2[nH]c(C)c(/C=C/c3cc[n+](C)cc3)c2c1,,0.627 µM (active)
COc1ccccc1CNC(=O)c1ccc2nc3[nH]c4ccccc4c3nc2c1,6.47% (inactive),
Cc1nc2c3cc(F)ccc3n(Cc3ccccc3F)c2s1,,14 µM (active)
Cc1ccc(NC(=S)NC(=O)c2ccc(F)cc2)cc1S(=O)(=O)Nc1cccc(Cl)c1,-21.2% (inactive),
CCOC(=O)c1[nH]c(C)c(C(=O)Nc2ccc(C)cc2C)c1C,,3.96 µM (active)
Cc1ccc(C)c(Cn2c(=O)n(CCCC(=O)NCc3ccco3)c(=O)c3sccc32)c1,,14 µM (active)
NNC(=O)c1cc2sccc2s1,2.94% (inactive),
Fc1ccccc1Nc1nc2ccccc2n2nnnc12,,20.6 µM (active)
COc1cc(Cn2c3ccc(NC(=O)CCc4ccccc4)cc3c(=O)n2C)ccc1F,,3.53 µM (active)
COc1ccc(-c2coc3cc4oc(=O)cc(-c5ccccc5)c4cc23)cc1F,,2.23 µM (active)
S=C(NCc1ccco1)Nc1ccc(Cl)cn1,-10.1% (inactive),
CCCn1c(SCC(=O)Nc2ccccc2OC)nnc1-c1ccco1,,17.7 µM (active)
Oc1sc(C=Nc2ccccc2)c2ccccc12,,18.4 µM (active)
CCOC(=O)CSC1=C(C#N)C(c2ccc(C)s2)CC(=O)N1 (stereo not given),,1.77 µM (active)
